Results: PubChem BioAssay (NCI)
Compounds without any hit were thinned out: in the full panel of roughly 79,000, 15% have a hit. Cut-off read from the data, not from the text of the source: active = growth inhibition above about 70%; inactive = the rest.

Experiments:
[1] = NCI Yeast Anticancer Drug Screen. Data for the rad50 strain (AID 155);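 note: 0% = growth of vehicle-only cultures of the same strain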; conditions: S. cerevisiae rad50 strain growth inhibition; at 50.0 µM; hits give high values
Summary of the method: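 Genetically altered yeast (DNA repair pathway); compound treatment; growth inhibition vs vehicle ctrl.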

[2] = NCI Yeast Anticancer Drug Screen. Data for the mec2-1 strain (AID 157); conditions: S. cerevisiae mec2-1 strain, at 50.0 µM, hits give high values
Summary of the method: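 Yeast mec2-1 mutant treated with compound. Readout: growth inhibition vs vehicle controls.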

[3] = NCI Yeast Anticancer Drug Screen. Data for the sgs1 mgt1 strain (AID 161);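 note: 0% = growth of cultures given vehicle only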; conditions: S. cerevisiae sgs1 mgt1 strain, at 50.0 µM, hits give high values
Summary of the method: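 Inhibition of yeast growth, normalised to vehicle-treated controls, is reported for a strain bearing genetic alterations in DNA damage repair.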

[4] = NCI Yeast Anticancer Drug Screen. Data for the cln2 rad14 strain (AID 165);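 note: 0% = growth equal to vehicle treated cultures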; conditions: S. cerevisiae cln2 rad14 strain, at 50.0 µM, hits give high values
Summary of the method: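 cln2 rad14 yeast strain; compound exposure; growth inhibition read vs vehicle controls.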

[5] = NCI Yeast Anticancer Drug Screen. Data for the bub3 strain (AID 167); conditions: S. cerevisiae bub3 mutant strain, at 50.0 µM, hits give high values
Summary of the method: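 Yeast carrying a defined mutation is treated with each compound, and growth is compared with that of vehicle-exposed cells to give inhibition.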

[6] = NCI Yeast Anticancer Drug Screen. Data for the mlh1 rad18 strain (AID 175); conditions: S. cerevisiae mlh1 rad18 strain growth inhibition; at 50.0 µM; hits give high values
Summary of the method: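 Yeast w/ defined DNA-repair lesions; compound exposure; growth vs vehicle controls → % inhibition.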

Measured: growth inhibition

COC1(C)COC(C)(OC)CO1 (stereo unspecified)
inactive: [1] 34.3% | [2] 20.9% | [3] 24.1% | [4] 13.6% | [5] 12.8% | [6] 18.6%

COc1ccc(C)cc1S(=O)(=O)c1c(Cl)cccc1[N+](=O)[O-]
inactive: [1] -5.95% | [2] -15.4% | [3] 2.25% | [4] -20.5% | [5] -1.3% | [6] -36.8%

CCOC(=O)/C=C(/C)N
inactive: [1] -19.1% | [2] -7.25% | [3] -14.2% | [4] 8.45% | [5] 1.85% | [6] -0.75%

CCOC(=O)C1SC(=Nc2ccc(OC)c(OC)c2)N=C1C (stereo unspecified)
inactive: [1] 17.9% | [2] 4.2% | [3] 50.3% | [4] 4.95% | [5] 29.9% | [6] 1.4%

O=C1NC(=O)c2ccc(S)c3cccc1c23
inactive: [1] 0.5% | [2] 0% | [3] -2.35% | [4] -41.1% | [5] 3.35% | [6] -8.05%

O=c1c2ccccc2c2cc3nc4ccc([N+](=O)[O-])cc4c(=O)n3c3cccc1c23
inactive: [1] -0.15% | [2] -2.65% | [3] -15.7% | [4] 6.15% | [5] -4.9% | [6] -10.4%

N#Cc1c(-c2ccccc2)c(C#N)c(=S)n(C2OCC(O)C(O)C2O)c1N (stereo unspecified)
inactive: [1] -23.6% | [2] -2.2% | [3] -10% | [4] -38.5% | [5] 3.05% | [6] -15.1%

NC(=O)n1ccc(CC(O)(C(F)(F)F)C(F)(F)F)n1
inactive: [1] -13.2% | [2] 44% | [3] -2.55% | [4] 55.1% | [5] 2.35% | [6] 22.4%

CC(=O)N(C)c1ccc(O)cc1
inactive: [1] 14.6% | [2] -16.1% | [3] -16.1% | [4] -18.6% | [5] -8.9% | [6] 9.2%

C=CCc1cc(C)ccc1OC(=O)c1cc([N+](=O)[O-])cc([N+](=O)[O-])c1
inactive: [1] 2.85% | [2] -3.4% | [3] 4.55% | [4] -40% | [5] -6.6% | [6] 0.6%

CCSc1nc(Cl)nc2c1cnn2C
inactive: [1] 7.95% | [2] -2.15% | [3] 8.05% | [4] 4.1% | [5] 24.9% | [6] 5.4%

Cn1c(=O)oc2cc(C(=O)CSC(=S)N3CCCCCC3)ccc21
inactive: [1] -18.3% | [2] -33.1% | [3] -17.6% | [4] -14.8% | [5] -4.8% | [6] -7.6%

O=C(/C(=C\C(=O)c1cccs1)c1ccsc1)c1ccc(Br)cc1
inactive: [1] 1.2% | [2] -32% | [3] 11.2% | [4] -25.9% | [5] 14.5% | [6] -17.3%

COc1ccc(C(c2c(O)c3ccccc3oc2=O)N2CCCC2)c(OC)c1 (stereo unspecified)
inactive: [1] 7.7% | [2] -5.7% | [3] -3.25% | [4] -25.1% | [5] -1.15% | [6] -3.3%

N#Cc1cccc(NC(=O)c2ccc(C(=O)O)c(C(=O)c3ccc(C(=O)O)c(C(=O)Nc4cccc(C#N)c4)c3)c2)c1
inactive: [1] -18.6% | [2] -9.7% | [3] -19% | [4] 8.35% | [5] 2% | [6] -20.8%

COc1ccc(CC(C)C(C)Cc2ccc(OC)c(OC)c2)cc1OC (stereo unspecified)
inactive: [1] 4.9% | [2] 9.15% | [3] 1.6% | [4] -4.75% | [5] 4.25% | [6] -3.6%

OC(C1CCCCCCCCCC1)C(O)C1CCCCCCCCCC1 (stereo unspecified)
inactive: [1] -35.5% | [2] -38.6% | [3] 2.8% | [4] 15.3% | [5] -38% | [6] -8.85%

Cc1ccc(/C(O)=C/c2nc3c(nc2NC24CC5CC(CC(C5)C2)C4)c(=O)oc2ccccc23)cc1
inactive: [1] 5.65% | [2] -0.65% | [3] -6.7% | [4] -3.7% | [5] 6.1% | [6] 1.85%

CCOC(=O)CNC(=O)NC
inactive: [1] 1.25% | [2] 8.15% | [3] -6.75% | [4] -11.7% | [5] -6.25% | [6] 38%

Cc1cccc(C)[n+]1[O-]
inactive: [1] 1.6% | [2] 5.25% | [3] -6.9% | [4] -38.8% | [5] 16.5% | [6] 0.65%

COC(=O)c1ccc(C(=O)OC)c(O)c1O
inactive: [1] 11.3% | [2] 27.9% | [3] 8.85% | [4] -2.85% | [5] 12.8% | [6] 16.4%

CC(C(=O)O)C(C)C(=O)Nc1ccccc1 (stereo unspecified)
inactive: [1] 33.9% | [2] 6.15% | [3] 11.1% | [4] 24.4% | [5] 1.5% | [6] 28.4%

COc1ccc(NC(=O)CCC2=CC(=O)CC(c3ccccc3)O2)cc1 (stereo unspecified)
inactive: [1] 2.9% | [2] 9.65% | [3] 2.35% | [4] 25.3% | [5] -8.45% | [6] -5.05%

CC(=O)/C(=C\c1ccccc1)C(=O)CCN(C)C
inactive: [1] 21.9% | [2] 36.6% | [3] 14.4% | [4] 12.2% | [5] 7% | [6] -9.9%

O=C1C(Cl)=C(NCCCN2CCN(CCCNC3=C(Cl)C(=O)c4ccccc4C3=O)CC2)C(=O)c2ccccc21
inactive: [1] 44.5% | [2] 27.8% | [3] 33.1% | [4] 9.45% | [5] 6.35% | [6] 33.6%

CC(C)COS(=O)(=O)O
inactive: [1] 19.2% | [2] 6.65% | [3] 20% | [4] 24.9% | [5] 15.2% | [6] 27.1%

Cc1c(C2CC(=O)N(c3ccccc3)C2=O)c2ccccc2n1C (stereo unspecified)
inactive: [1] -6.25% | [2] -6% | [3] -7.4% | [4] -33.7% | [5] 1.85% | [6] -8.25%

CNS(=O)(=O)c1c(C)cccc1CC(=O)c1ccccc1
inactive: [1] -4.3% | [2] 0.65% | [3] 12.2% | [4] -12.8% | [5] 14.8% | [6] -8.2%

C/C=C/C(C/C=C(\C)CO[Si](C)(C)C(C)(C)C)O[Si](C)(C)C(C)(C)C (stereo unspecified)
inactive: [1] 1.1% | [2] -14.5% | [3] -6.45% | [4] -8.45% | [5] 4.9% | [6] 2.95%

COC12C=CC(CC1)C1C(=O)C=CC(=O)C12 (stereo unspecified)
inactive: [1] -36.5% | [2] -31.4% | [3] -4.7% | [4] -39.3% | [5] -24.2% | [6] -21.4%

COC(=O)C1c2ccc(C)cc2-c2cc(C)ccc21
inactive: [1] 16.5% | [2] -36.9% | [3] 8.55% | [4] 17.4% | [5] 26.4% | [6] 32.6%

O=S(=O)(c1ccccc1)c1cccc2c[n+]3ccccc3cc12
inactive: [1] 34.6% | [2] 9.35% | [3] 39.2% | [4] 24.6% | [5] 22.5% | [6] 24.9%

O=C(O)C1CCCCC1C(=O)NCc1ccco1 (stereo unspecified)
inactive: [1] 5.25% | [2] 4.55% | [3] 4.05% | [4] 3.7% | [5] 25.4% | [6] 0.05%

C[S+](C)CC(=O)c1ccccc1O
inactive: [1] -2.55% | [2] -9.7% | [3] 2.2% | [4] -62.4% | [5] 3.4% | [6] -0.6%

CC1=C(C(=O)Nc2ccccc2C)C(c2ccccc2C)C(C(=O)Nc2ccccc2C)=C(C)N1
inactive: [1] 67.2% | [2] 62.6% | [3] 51.8% | [4] 27.3% | [5] 64.3% | [6] 57.7%

COC1(OC)C(c2ccc(Cl)cc2)C(C#N)(C#N)C1(OC)OC (stereo unspecified)
inactive: [1] -7.25% | [2] -13.2% | [3] -14.2% | [4] -48.4% | [5] -1.15% | [6] -7.45%

CCCCC(C(=O)O)C(C)CC (stereo unspecified)
inactive: [1] 35% | [2] 12.2% | [3] 18.8% | [4] 22.3% | [5] 36.5% | [6] 29.6%

CNc1ncnc2n[nH]nc12
inactive: [1] -10.7% | [2] -0.35% | [3] -12.1% | [4] -23% | [5] -11.6% | [6] 3.45%

Cn1c(=O)c2sc3cc4c(cc3c2c2ccccc21)sc1c(=O)n(C)c2ccccc2c14
inactive: [1] 23.2% | [2] -8.1% | [3] 22.9% | [4] 3.85% | [5] 23.2% | [6] 24.9%

N#Cc1ccccc1NC(=O)Nc1ccc(Cl)cc1Cl
inactive: [1] 16.4% | [2] -7.35% | [3] 27% | [4] -0.25% | [5] 4.35% | [6] 10.6%

CCN(CC)Cc1cc(N)cc(N=Nc2ccc3c(c2)c2ccccc2n3CC)c1O
inactive: [1] 29.2% | [2] 0% | [3] 12.4% | [4] 27.7% | [5] -3.4% | [6] 17.9%
